Source: PubChem BioAssay
HT1080 IDH1KD tx = toxicity to HT-1080 IDH1 knockdown cells (counter line) | HT-1080 IDH1 knockdown viability, ATP luminescence, 48 h | Potency, µM (top dose mostly 46.1 µM), for inactives: top-dose activity, negative = toxicity, most hits filed as cytotoxic | actives 2% (n = 360,000) | AID 686971;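 note: 0% = DMSO wells and -100% = cell-free medium wells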
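Luminescent ATP read-out (CellTiter-Glo, 10 min at room temperature) after 48 h compound exposure at 37 °C gave viability of IDH1-knockdown HT-1080 cells. Activity was normalised to DMSO and cell-free wells, then fitted as concentration-response curves.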
KB-3-1 cytotox = KB-3-1 parental cell cytotoxicity. actives 1.4% (n = 400,000). AID 1347075. KB-3-1 viability, CellTiter-Glo ATP luminescence, 72 h. Potency, µM (highest dose often 46.1 µM), most hits filed as cytotoxic; note: nearly all actives have a fitted effect of over 60% in size
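Parental KB-3-1 viability, qHTS format: 72 h compound exposure, 37 °C; CellTiter-Glo; media-only wells and DMSO plates as controls; concentration-effect fits on corrected data.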
DT40 TDP1 CPT = growth inhibition of DT40 Tdp1-/-;hTDP1 cells with camptothecin (screen for TDP1 inhibitors); Potency, µM (titrated, usually from 46.2 µM), inactives show at the highest dose activity change, negative = growth inhibition, hits mostly inhibitors; chicken DT40 Tdp1-/-;hTDP1 cells + 20 nM CPT, ATP luminescence, 48 h; actives 12% (n = 420,000); AID 686979; note: nearly all actives have a fitted effect of over 55% in size
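Cell growth measured by CellTiter-Glo luminescence after a minimum 48 h, 37 C compound exposure with 20 nM CPT in Tdp1-knockout DT40 cells stably expressing hTDP1, seeded 400/well; qHTS titration format.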
KB-V1 MDR tox = KB-V1 MDR subline cytotoxicity; KB-V1 MDR cells viability, CellTiter-Glo, 72 h; Potency, µM (doses to about 46.1 µM), hits mostly cytotoxic; actives 3.4% (n = 400,000); AID 1347076; note: nearly all actives have a fitted effect of over 60% in size
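Drug-selected KB-V1 cells, grown in DMEM lacking phenol red with 10% FBS, receive compound titrations; after three days at 37 degrees C, surviving cell ATP is quantified by CellTiter-Glo luminescence and responses normalized and curve-fitted.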
DT40 TDP1 no CPT = qHTS for Inhibitors of human tyrosyl-DNA phosphodiesterase 1 (TDP1): qHTS in cells in absence of CPT. DT40 Tdp1-/- hTDP1 cells, no CPT, ATP luminescence, 48 h. Potency, µM (top dose mostly 46.2 µM), without a hit: at the highest dose activity change, negative = growth inhibition, hits mostly inhibitors. actives 15% (n = 420,000). AID 686978, 2013; note: nearly all actives have a fitted effect of over 55% in size
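Seeded 400 DT40-hTDP1 cells/well (vehicle DMSO, no 20 nM CPT); pinned compounds; ≥48 hr at 37 °C; CellTiter-Glo luminescence as viability measure.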
HT1080NT lethal = kills 2HG-producing HT-1080-NT fibrosarcoma cells; HT-1080-NT fibrosarcoma viability, CellTiter-Glo ATP luminescence, 48 h; AID 686970; Potency, µM (highest dose often 46.1 µM), without a hit: at the highest dose activity, negative = less viability, most hits filed as cytotoxic; actives 1.6% (n = 360,000);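 note: NT is the 2HG producing partner of a matched IDH1 knockdown line; 0% = DMSO-treated cells and -100% = media-only wells without cells; nearly all actives have a fitted effect of over 55% in size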
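Fibrosarcoma NT cells, 750 per well in 5% FBS RPMI, were exposed to compound for 48 hours. Viability: CellTiter-Glo luminescence.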
Starred values were filed as active, the others as inactive; i = inactive; ? = inconclusive; nt = not tested or not shown; ! = not confirmed by another sample; [ ] = another dose, or the depositor's remark. An excerpt weighted towards active compounds, which were near 19% of everything screened. Calls come from the whole dose curve; as a rule, active = well fitted curve in the direction sought with a large enough effect; inconclusive = small, poorly fitted or top-dose-only effect, or another doubt; inactive = no such curve, though single readings can be large; an effect the other way counts as inactive or inconclusive. Unless noted, % is set by controls: 0 for no effect and ±100 for the full control effect; potency is the fitted concentration of half-maximal effect.

SMILES	HT1080 IDH1KD tx	KB-3-1 cytotox	DT40 TDP1 CPT	KB-V1 MDR tox	DT40 TDP1 no CPT	HT1080NT lethal
O=C(OCCOc1ccccc1)c1cc(S(=O)(=O)N2CCOCC2)c(Cl)cc1Cl	0%	i	-23%	i	?	-1%
Cn1c(O)c(N=NC(=O)c2cc(-c3cccs3)nc3ccccc23)c2ccccc21	-19%	i	?	?	?	-8%
CN(C)c1ccc(NC(=O)CSc2nc(C3CC3)nc3ccccc23)cc1	0%	?	?	?	18µM*	-5%
COc1cc2c(NC3CCN(C)CC3)nc(N3CCCN(C)CC3)nc2cc1OCCCN1CCOCC1	nt	?	7.9µM*	i	11µM*	nt
CCCCCCC[n+]1c(/C=C/c2ccc(N(C)C)cc2)sc2ccccc21	nt	i	0.16µM*	?	0.28µM*	nt
O=C(Cn1c(-c2cccs2)cc2cc(Cl)ccc21)N1CCN(c2ccccc2)CC1	nt	i	?	i	-28%	nt
COc1ccc(S(=O)(=O)N2CCCCCC2)cc1NC(=O)Cc1cc(OC)c(OC)c(OC)c1	-1%	i	-4%	2.3µM*	?	1%
COc1ccc(CNC(=O)CC2N=C3c4ccccc4N=C(SCC(=O)Nc4ccc(C(C)C)cc4)N3C2=O)cc1 (configuration not stated)	nt	i	-10%	i	-22%	nt
O=C(C1COc2ccccc2O1)N1CCN(c2nc3ccc([N+](=O)[O-])cc3s2)CC1 (configuration not stated)	11%	i	?	i	23µM*	1%
Cc1cc(C)n2nc(CCCO)nc2n1	2%	i	-7%	i	3%	0%
CN(C(=O)CCc1nnc(-c2ccc(-c3ccccc3)cc2)o1)C1CCOCC1	0%	nt	?	nt	13µM*	-1%
Cc1ccc(-c2nc(SCC(=O)Nc3cc(S(=O)(=O)N4CCCCC4)ccc3Cl)n[nH]2)cc1	-15%	?	?	16µM*	?	-20%
COc1ccc(NC(C)=O)cc1S(=O)(=O)N1CCN(C/C=C/c2ccccc2)CC1	7%	i	-9%	i	-20%	5%
O/N=C1/CCc2cccc3cccc1c23	-3%	i	15%	i	-8%	8%
CC1(C)CC(OC(=O)c2ccccc2)CC(C)(C)N1	10%	i	-18%	i	2%	-2%
Cc1cc(C(=O)Cn2nnc(-c3ccc(Cl)cc3)n2)c(C)n1CC1CCCO1 (configuration not stated)	0%	i	12µM*	?	?	?
COc1cc(O)c2c(=O)c(-c3ccc(O[C@@H]4O[C@H](CO)[C@@H](O)[C@H](O)[C@H]4O)cc3)coc2c1	-27%	i	3%	i	-8%	-25%
COc1ccccc1/C=C/C(=O)c1ccccc1	-22%	i	?	i	13µM*	-18%
CN(C)CCNC(=O)c1ccccc1-c1ccccc1	6%	i	-3%	i	-5%	20%
Cc1cccc(-n2c(C)n[nH]c2=S)c1	?	i	-6%	i	-7%	1%
COC(=O)[C@]12CCCCC=C1N(Cc1ccccc1)C(=O)[C@H](CC(=O)NCC1CCCCC1)C2	8%	i	16µM*	?	?	3%
CCn1c(CNS(=O)(=O)c2ccc(Br)cc2)n[nH]c1=S	-6%	i	?	i	-13%	-2%
CCOc1ccccc1CN1CCCC(CNC(=O)Cc2ccc(OC)cc2)C1 (configuration not stated)	1%	i	-9%	i	0%	13%
NC(Cc1ccc(Cl)cc1)c1csc(Nc2cc(Oc3ccccc3)ncn2)n1 (configuration not stated)	18µM*	?	-106%	?	?	18µM*
COc1cccc(CN2C(=O)C(C)N(C(=O)c3ccccc3)c3ccccc32)c1 (configuration not stated)	-2%	i	13µM*	?	6.5µM*	?
SMILES	HT1080 IDH1KD tx	KB-3-1 cytotox	DT40 TDP1 CPT	KB-V1 MDR tox	DT40 TDP1 no CPT	HT1080NT lethal
O=C(N/N=C/c1cnc(N2CCCCC2)s1)c1ccc(C(F)(F)F)cc1	-1%	i	?	?	?	-2%
Cc1cc2nc(-c3ccc(F)cc3)c(CC(C)(C)C)n2c(C)c1Br	?	i	26µM*	i	21µM*	?
COC(=O)c1ccccc1NC(=S)N(Cc1ccc2c(c1)OCO2)Cc1cc2cc(OC)ccc2[nH]c1=O	-3%	i	9.2µM*	18µM*	16µM*	1%
Oc1ccccc1-c1nc(/C=C/c2ccccc2)nn1-c1ccccc1	3%	i	-27%	?	?	1%
Cc1noc(C)c1-c1ccc(C(=O)NC2CCCCC2)c2occc12	-16%	i	16µM*	i	15µM*	8%
COc1cccc(-n2nnc3c(=O)n(CC(=O)N4CCC(Cc5ccccc5)CC4)cnc32)c1	17%	?	?	5.2µM*	?	5%
CC1=NN(c2ccccc2)C(=O)C1C(=O)c1cc([N+](=O)[O-])cc([N+](=O)[O-])c1 (configuration not stated)	-17%	i	2%	?	-3%	-20%
CCO[C@@H]1OC(C(=O)NCc2nc3ccccc3[nH]2)=C[C@H](C(C)(C)C)[C@H]1CCCO	3.3µM*	1.3µM*	1.3µM*	i	1.2µM*	3.3µM*
